Experimental data published in PubChem BioAssay (NCATS).
Results filed as inconclusive are left out. Calls of active or inactive are those of the source. Unless noted, calls follow the shape of the full dose curve.

Columns and labels:
[1] = qHTS for Inhibitors of the Functional Ribonucleoprotein Complex (vRNP) of Lassa (LASV) Arenavirus: LASV Primary Screen - GLuc reporter signal (AID 1347082; calls by dose curve; tested in HEK293 reporter line; also: nearly all actives have a fitted effect of over 60% in size)
[2] = qHTS for Inhibitors of the Functional Ribonucleoprotein Complex (vRNP) of Lassa (LASV) Arenavirus: Viability assay - alamar blue signal for LASV Primary Screen (AID 1347083; calls by dose curve; tested in HEK293 reporter line; also: nearly all actives have a fitted effect of over 80% in size)
[3] = qHTS for Inhibitors of the Functional Ribonucleoprotein Complex (vRNP) of Lymphocytic Choriomeningitis Arenaviruses (LCMV): Viability assay - alamar blue signal for LCMV Primary Screen (AID 1347085; calls by dose curve; tested in HEK293 reporter line; also: nearly all actives have a fitted effect of over 80% in size)
[4] = molecular target: Nucleoprotein (Lymphocytic choriomeningitis virus (strain Armstrong)) (UniProt P09992); assay: qHTS for Inhibitors of the Functional Ribonucleoprotein Complex (vRNP) of Lymphocytic Choriomeningitis Arenaviruses (LCMV): LCMV Primary Screen - GLuc reporter signal (AID 1347086); also: nearly all actives have a fitted effect of over 70% in size
Chain of Nucleoprotein (Lymphocytic choriomeningitis virus (strain Armstrong)) (P09992 whole entry, looked up): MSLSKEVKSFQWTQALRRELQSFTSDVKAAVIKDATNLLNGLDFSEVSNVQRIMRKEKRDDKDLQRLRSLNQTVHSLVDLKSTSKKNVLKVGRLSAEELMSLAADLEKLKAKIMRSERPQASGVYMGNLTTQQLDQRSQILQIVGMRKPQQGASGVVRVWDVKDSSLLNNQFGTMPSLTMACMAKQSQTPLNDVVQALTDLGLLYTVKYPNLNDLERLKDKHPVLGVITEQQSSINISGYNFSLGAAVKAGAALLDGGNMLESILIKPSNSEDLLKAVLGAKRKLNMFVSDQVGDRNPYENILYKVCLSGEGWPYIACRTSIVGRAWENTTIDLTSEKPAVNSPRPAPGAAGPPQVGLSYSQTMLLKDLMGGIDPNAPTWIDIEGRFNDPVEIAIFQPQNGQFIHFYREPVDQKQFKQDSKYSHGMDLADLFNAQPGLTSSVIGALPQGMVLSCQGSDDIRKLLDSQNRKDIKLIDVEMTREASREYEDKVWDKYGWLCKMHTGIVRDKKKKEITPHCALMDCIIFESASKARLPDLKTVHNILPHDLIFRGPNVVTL

Measured: Potency
Also: series mostly up to about 57 µM.

Cc1cc(NC(=O)C2=C(O)c3ccccc3S(=O)(=O)N2C)no1
inactive: all assays above

CCN(CC)CCN
inactive: all assays above

COc1cc(C(=S)N2CCOCC2)ccc1O
inactive: all assays above

OC(CCN1CCCCC1)(c1ccccc1)C1CC2C=CC1C2 (centres undefined)
inactive: all assays above

O=c1[nH]c(=O)c2ccccc2o1
inactive: all assays above

Oc1ccc(CCNCCCCCCNCCc2ccccc2)cc1O
inactive: all assays above

COC(=O)[C@@H](N)Cc1ccc(O)c(O)c1
inactive: all assays above

OC[C@]1(O)OC[C@@H](O)[C@H](O)[C@@H]1O
inactive: all assays above

CCCCOc1ccc(C(=O)CCN2CCCCC2)cc1
inactive: all assays above

CCOC(=O)C(=O)CCc1ccccc1
inactive: all assays above

Cc1cccc(CN2CCN(C(c3ccccc3)c3ccc(Cl)cc3)CC2)c1 (centres undefined)
inactive: all assays above

C/C(=C(/OCCOc1ccc(Cl)cc1)c1ccc(Cl)cc1Cl)n1ccnc1
inactive: all assays above

NC(CSCC(=O)O)C(=O)O (centres undefined)
inactive: all assays above

Cc1cc(N)c2cc(NC(=O)Nc3ccc4nc(C)cc(N)c4c3)ccc2n1
inactive: all assays above

OCc1cc(C(O)CNCCCCCCOCCCCc2ccccc2)ccc1O (centres undefined)
inactive: all assays above

Oc1c(Cl)cc(Cl)c2cccnc12
inactive: all assays above

CCCOc1ccccc1-c1nc2n[nH]nc2c(=O)[nH]1
inactive: all assays above

CNC(=O)Oc1ccc2c(c1)[C@]1(C)CCN(C)[C@@H]1N2C
inactive: all assays above

CNC(=O)CN(CCN(CCN(CC(=O)[O-])CC(=O)NC)CC(=O)[O-])CC(=O)[O-].O.[Gd+3]
inactive: all assays above

CC(C)(C)c1ccc(C(=O)CCCN2CCC(OC(c3ccccc3)c3ccccc3)CC2)cc1
inactive: all assays above

CC(=O)[C@H]1CC[C@H]2[C@@H]3CC=C4C[C@@H](O)CC[C@]4(C)[C@H]3CC[C@]12C
inactive: all assays above

O=C1Nc2ccccc2C1(c1ccc(O)cc1)c1ccc(O)cc1
inactive: all assays above

CCOC(=O)c1cccc(N)c1
inactive: all assays above

O=C1NC(=O)[C@@]2(CCOc3ccc(F)cc32)N1
inactive: all assays above

C[C@H]1C[C@H]2[C@@H]3CCC4=CC(=O)C=C[C@]4(C)[C@@]3(Cl)[C@@H](O)C[C@]2(C)[C@@]1(O)C(=O)CO
inactive: all assays above

CN(C)CCOC(c1ccccc1)c1ccc(Br)cc1 (centres undefined)
inactive: all assays above

CCC(CC)(CC(=O)Nc1cccc(/C=C/c2nc(C3CCC3)cs2)c1)C(=O)O
inactive: all assays above

Cc1c(N)cccc1C(F)(F)F
inactive: all assays above

O=C1CC2(CCCC2)CC(=O)N1CCNCC1COc2ccccc2O1 (centres undefined)
inactive: all assays above

C=CCc1ccccc1OCC(O)CNC(C)C (centres undefined)
inactive: all assays above

CCCCC[C@H](O)C=C[C@H]1[C@H](O)CC(=O)[C@H]1CC=CCCCC(=O)O
inactive: all assays above

Fc1ccc(C(c2ccc(F)cc2)N2CCN(C/C=C/c3ccccc3)CC2)cc1
inactive: all assays above

c1ccc(OCc2ccc(CCCN3CCOCC3)cc2)cc1
inactive: all assays above

CN(C)[C@@H](CCOc1cccc2ccccc12)c1ccccc1
inactive: all assays above

C1CCN2C[C@@H]3C[C@@H](CN4CCCC[C@@H]34)[C@H]2C1
inactive: all assays above

CC(C)=CCC/C(C)=C/CC/C(C)=C/C(=O)OCC(=O)[C@@]1(O)CC[C@H]2[C@@H]3CCC4=CC(=O)C=C[C@]4(C)[C@H]3[C@@H](O)C[C@@]21C
inactive: all assays above
